These results are taken from PubChem BioAssay (Tox21).

Structures are written as SMILES. Inconclusive results are not listed. Entries that show only a call come without a potency. Active and inactive are the calls of the source. The call rests on the fitted dose curve; in most records, active means well fitted inhibition curve with a large enough effect in the repeat runs; inconclusive means weak or mixed curves, or effect the other way; inactive means no such curve, though single readings can be large or run the other way.

The nature of the experiment: qHTS assay to identify small molecule antagonists of the retinoic acid receptor (RAR) signaling pathway (AID 1159552; further: nearly all actives have a fitted effect of over 50% in size). The following applies: C3RL4 RARE luciferase reporter, retinol-stimulated, 6 h; series mostly up to 92.4 µM. The text has this:
National Center for Advancing Translational Sciences [NCATS]
NIH Chemical Genomics Center [NCGC]
U.S. Environmental Protection Agency [EPA]
National Institutes of Environmental Health Sciences [NIEHS]
National Toxicology Program [NTP]
U.S. Food and Drug Administration [FDA]
All-trans Retinoic acid (atRA) is the potent natural metabolite of retinol and plays an important role in normal embryonic development and maintenance of cellular phenotype in adult animals. atRA is the activating ligand for the retinoic acid receptors (RARs) which form heterodimers with retinoid X receptors (RXRs) on the retinoic acid response element (RARE). Through activation of the RAR/RXRs nuclear receptors, atRA regulates the transcription of a large number of protein-coding genes and regulatory RNAs. Intracellular levels of atRA are controlled by the retinol signaling pathway (RSP) that regulates the biosynthesis and catabolism of atRA to maintain physiological levels. Chemicals that interfere with the RSP can cause abnormal intracellular levels of atRA and therefore are potential developmental toxicants. To assess compounds for the potential adverse effect on embryonic development through interfering with retinol signaling, a cell-based RARE luciferase reporter gene assay was used. C3RL4 cell line (OARSA/CFSAN/FDA, Laurel, MD) was used to screen Tox21 10K compound library for identifying inhibitors of the RSP.
Tox21 Assay Protocol Summary:
C3RL4 cells were seeded at 1,000/well in 4 uL of assay medium into white solid 1,536-well tissue culture plates (Greiner Bio-One North America Inc. Monroe, NC) using a Multidrop Combi (Thermo Scientific, Waltham, MA) dispenser. After incubation at 37 C and 5% CO2 for an overnight, 23 nL of compounds dissolved in DMSO, positive control or DMSO only were transferred by a Pintool station (Kalypsys, San Diego, CA). One ul of 1 uM (final concentration) of Retinol was added right after the compound addition by using a Flying Reagent Dispenser (FRD) (Aurora Discovery, San Diego, CA). After 6 hr incubation at 37 C and 5% CO2, 5 uL of Amplite Luciferase reagent (AAT Bioquest Inc. Sunnyvale, CA) was added to each assay plate using an FRD. Luminescence was quantified on a ViewLux plate reader (PerkinElmer, Waltham, MA) after 30 min incubation at room temperature.
A general note: Quantitative high-throughput screening tests each substance at several concentrations.
Consider `CCOC(=O)CC(C)=O`, for which the Potency result is “inactive”.
On the same count and under the same terms, in the case of `CCOc1ccc(C(=O)OCCN(CC)CC)cc1` it was “inactive”; in that of `NCCc1cnc[nH]1`, “inactive”.
For `CCOC(=O)c1ccc(C)cc1`, the Potency result is “inactive”.
Take `CCC(C)S` (stereo not given): the activity, negative = inhibition is -4.13% [at 3.27 µM] (inactive).
On to `CC(=O)N(CC(O)CO)c1c(I)c(C(=O)NCCO)c(I)c(C(=O)NCC(O)CO)c1I` (stereo not given), for which the Potency result was “inactive”.
`CC1=CC(C)C(C=O)CC1` (stereo not given): the Potency result is “inactive”.
In the case of `O=S(O)CO`, the Potency result is “inactive”.
Regarding `O=C(O)COc1nn(Cc2ccccc2)c2ccccc12`, the Potency result is “inactive”.
In the case of `NS(=O)(=O)c1cc(C(=O)NN2C[C@H]3[C@H]4CCC(C4)[C@H]3C2)ccc1Cl`, the Potency entry is “inactive”.
On to `Cc1ccc(=O)n(-c2ccccc2)c1`, for which the Potency result is “inactive”.
For `Cc1c(O)cccc1O`, the Potency entry was “inactive”.
As to `CC1(C)C(O)C(C)(C)C1O` (stereo not given), the Potency result was “inactive”.
Regarding `CCN1CCC[C@H]1CNC(=O)c1cc(S(N)(=O)=O)ccc1OC`, the Potency result is “inactive”.
`COCCCOCCCOC`: the Potency entry is “inactive”.
Consider `CC(C)NCCCC1(C(N)=O)c2ccccc2-c2ccccc21`, for which the Potency result is “inactive”.
Turning to `Oc1ccc(C2CNCCc3c2cc(O)c(O)c3Cl)cc1` (stereo not given), the Potency entry is “inactive”.
On the same count and under the same terms, in the case of `CC(C)(C)c1nnc(NS(=O)(=O)c2ccccc2)s1` it was “inactive”; in that of `OC(CCN1CCCCC1)(c1ccccc1)C1CC2C=CC1C2` (stereo not given), “inactive”; in that of `c1cnc(N2CCN(Cc3ccc4c(c3)OCO4)CC2)nc1`, “inactive”.
On to `NS(=O)(=O)c1cc2c(cc1Cl)NC(C1CC3C=CC1C3)NS2(=O)=O` (stereo not given), for which the Potency result was “inactive”.
Turning to `CCCC(=O)O[C@]1(C(=O)CO)CC[C@H]2[C@@H]3CCC4=CC(=O)CC[C@]4(C)[C@H]3[C@@H](O)C[C@@]21C`, the Potency result was “inactive”.
As for `Nc1cc(=O)[nH]c(N)n1`, the Potency entry is “inactive”.
With `O=C(O)Cc1ccc(CCNS(=O)(=O)c2ccc(Cl)cc2)cc1`, the Potency entry was “inactive”.
On to `CCCN(CCC)CCc1cccc2c1CC(=O)N2`, for which the Potency result is “inactive”.
As to `Cc1cc(O)cc2c1O[C@](C)(CCC[C@H](C)CCC[C@H](C)CCCC(C)C)CC2`, the Potency entry was “inactive”.
Turning to `COC(=O)CCSCCC(=O)OC`, the Potency result is “inactive”.
Consider `Cc1sccc1Br`, for which the Potency entry is “inactive”.
On the same count and under the same terms, in the case of `c1ccc([C@H]2CN3CCSC3=N2)cc1` it was “inactive”; in that of `Cc1nc2c([nH]1)c(=O)n(C)c(=O)n2Cc1ccco1`, “inactive”.
On to `CO[Si](CCCOCC1CO1)(OC)OC` (stereo not given), for which the Potency result is “inactive”.
Same read-out and setting: the value for `CC/C=C\CC/C=C/C(OCC)OCC` was “inactive”.
Regarding `C=C1CC[C@H]2C[C@@H]1C2(C)C`, the Potency entry was “inactive”.
As to `O=C(O)CNC(=O)c1ccc([N+](=O)[O-])cc1`, the Potency result was “inactive”.
The same measure, in the same setting: in the case of `CCc1cccc2c(CCO)c[nH]c12` it was “inactive”; in that of `CC(C)=CCCC(C)CC(=O)O` (stereo not given), “inactive”.
Same read-out and setting: in the case of `CN1C(=O)N(C)C(O)C1O` (stereo not given) it was “inactive”; in that of `C=CCS(=O)(=O)O`, “inactive”.
Regarding `NCCCNCCSP(=O)(O)O`, the activity, negative = inhibition is 8.45% [at 8.39 µM] (inactive).
Consider `O=C(O)CN(CCOCCOCCN(CC(=O)O)CC(=O)O)CC(=O)O`, for which the activity, negative = inhibition is 12.3% [at 0.349 µM] (inactive).
